Assay results as given in PubChem BioAssay AID2551 (National Center for Advancing Translational Sciences (NCATS), 2010).
Hit rate of the full screen: of about 310,000 compounds, about 17,000 (5.5%) were called active. Another 11% or so got no clear call; they are omitted. The full list was thinned out, with actives kept by preference. Unmarked numbers belong to inactive results. Calls follow the shape of the dose curve; as a rule, active = well fitted inhibition curve with a large enough effect; inconclusive = small, poorly fitted or top-dose-only effect, or effect the other way; inactive = no such curve, though single readings can be large or run the other way.

molecular target: Nuclear receptor ROR-gamma (Mus musculus) (UniProt P51450); experiment: qHTS for inhibitors of ROR gamma transcriptional activity; details: Drosophila S2 Gal4-RORgamma UAS-luciferase reporter, 20 h; series mostly up to 53.6 µM; activity change, negative = inhibition: at the top concentration; also: nearly all actives have a fitted effect of over 60% in size
Summary of the method: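 In this cell-based reporter format, copper sulfate (700 uM final) drives Gal4–ROR gamma fusion expression from a metallothionein promoter in Drosophila Schneider cells; compounds preincubated 1 hr, reporter read after 20 hr at ambient temperature.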
% is scaled to controls: 0 for no effect and ±100 for the full control effect; potency is read from the fitted curve at half-maximal effect.

Nuclear receptor ROR-gamma (Mus musculus), sequence (P51450 whole entry, looked up, the tested form may be a part): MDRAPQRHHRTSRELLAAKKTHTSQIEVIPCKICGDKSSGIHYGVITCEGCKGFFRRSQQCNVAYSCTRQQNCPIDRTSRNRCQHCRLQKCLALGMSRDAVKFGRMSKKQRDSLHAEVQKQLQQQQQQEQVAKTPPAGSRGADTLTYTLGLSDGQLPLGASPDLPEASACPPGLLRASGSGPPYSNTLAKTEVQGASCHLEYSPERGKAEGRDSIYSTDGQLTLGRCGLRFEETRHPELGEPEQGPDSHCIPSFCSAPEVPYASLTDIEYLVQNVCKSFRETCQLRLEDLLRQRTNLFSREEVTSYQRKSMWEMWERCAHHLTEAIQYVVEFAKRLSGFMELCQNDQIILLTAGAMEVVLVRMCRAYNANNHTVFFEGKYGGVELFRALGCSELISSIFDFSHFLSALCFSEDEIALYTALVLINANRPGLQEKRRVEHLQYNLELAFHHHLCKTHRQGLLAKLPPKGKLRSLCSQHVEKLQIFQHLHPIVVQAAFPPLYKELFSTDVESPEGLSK

Compound	activity change, negative = inhibition	Potency
CCN1CN(Cc2ccccc2)CNC1=S		12.6 µM (active)
O=C(COC(=O)c1ccc(F)cc1)Nc1nc2ccc([N+](=O)[O-])cc2s1	-1.04%	
C=C(Br)Cn1c(CCCC)nc2ccccc21		15.8 µM (active)
O=C(/C=C/c1ccc(Cl)c([N+](=O)[O-])c1)c1cccnc1	-10.5%	
CCOC(=O)N1CCN(Cc2nc3cc(NC(C)=O)ccc3n2C)CC1	3.25%	
CCCn1c(=S)[nH]c2ccc(C(F)(F)F)cc21	15.4%	
CN1CCN(c2ccccc2NC(=O)COc2ccc(C3CCCCC3)cc2)CC1	-22.9%	
COC(=O)Nc1ccc(S(=O)(=O)Nc2cc(OC)nc(OC)n2)cc1	6.6%	
Cn1c(SCC(=O)N2CCCC2)nnc1-c1ccc2c(c1)OCO2	3.23%	
CC1CCC2CCCCC2N1C(=O)c1cc([N+](=O)[O-])cc([N+](=O)[O-])c1 (stereo not drawn)	-28%	
Clc1ccc(-c2cc(-c3ccccn3)on2)c(Cl)c1		3.98 µM (active)
CCOCCCN(C)C1CCN(C(=O)c2oc3ccccc3c2NC(=O)Cc2cccc([N+](=O)[O-])c2)CC1	-6.41%	
O=C(CNC(=O)OCc1ccccc1)NC1CCCCNC1=O (stereo not drawn)	-1.73%	
COc1ccc(Cc2nc3ccc(C(=O)NCC4CCOCC4)cc3o2)cc1OC	42.4%	
COc1cccc(NC(=O)N2CCC(NC(=O)C(Cc3cccc(C)c3)NC(C)=O)CC2)c1 (stereo not drawn)	-5.25%	
COc1cccc(OCc2nnc3n2N=C(c2ccccc2)C(CC(=O)O)S3)c1 (stereo not drawn)	-7.78%	
CS(=O)(=O)N(CC(=O)N1CCCCCC1)c1cccc(Cl)c1Cl	-20.8%	
Cc1cccc(OCC(O)Cn2c(N3CCCCC3)nc3c2c(=O)[nH]c(=O)n3C)c1 (stereo not drawn)	-5.74%	
Cc1[nH]nc(-c2ccc(OCc3cnn(-c4ccccc4)c3)cc2O)c1Oc1ccc(Cl)cc1		2.24 µM (active)
CCn1c(=O)c2ccccc2n(CC(=O)N2CCCc3ccccc32)c1=O	-16%	
CC1(C)C2CC=C(/C=N/NC(=O)C3CC3)C1C2 (stereo not drawn)	3.41%	
CCCc1cc(=O)[nH]c(SCC(=O)N2CCN(S(=O)(=O)c3ccc(C)cc3C)CC2)n1	4.85% [at 10 µM]	
COCCN1C(=O)C(=O)/C(=C(/O)c2ccc(S(=O)(=O)N3CCCCC3)cc2)C1c1ccc(OC)c(OC)c1 (stereo not drawn)	-11.7%	
O=C(Cn1ncc2c3ccccc3n(Cc3ccccc3)c2c1=O)NCCCN1CCOCC1	-2.33%	
COC(=O)c1ccc(NC(=S)Nc2cccc(C)n2)cc1		2 µM (active)
COc1ccc(OC)c(-n2c(-c3ccn[nH]3)n[nH]c2=S)c1	-4.51%	

Compound	activity change, negative = inhibition	Potency
COc1cccc(C(=O)NNS(=O)(=O)c2ccc(F)cc2)c1	3.67%	
CC(c1ccco1)N(C(=O)Nc1ccccc1)C1CCCCC1 (stereo not drawn)	1.37%	
Cc1c(CN2CC[C@@H](N3CCN(c4ccccn4)CC3)[C@H](O)C2)[nH]c2ccc(F)cc12	10.1%	
COc1cccc(C2CC(c3cccs3)=NN2C(=O)CSC2=NCCS2)c1OC (stereo not drawn)	-21.1%	
O=C(NCc1ccccc1)C(c1cccnc1)N(C(=O)c1csnn1)c1ccc(F)cc1 (stereo not drawn)	22.6%	
COCC1CCN(C(=O)c2ccc3oc(Cc4ccccc4)nc3c2)C1 (stereo not drawn)	8.76%	
O=C(NCc1cccs1)c1ccc(Br)o1	5.95%	
COc1ccc(-c2cc3n(n2)CCc2nc4ccccc4n2-3)cc1	23%	
COc1cccc(C(=O)Nc2nnc(S(=O)(=O)N3CCCCC3)s2)c1	12.4%	
Cc1ccc2nc(NCCCNC(=O)c3cnccn3)c(C#N)cc2c1	-1.25%	
O=C(Nc1ccncc1)Nc1ccc(F)cc1	-6.05%	
O=C(N/N=C/c1cc(Cl)cc([N+](=O)[O-])c1O)C(O)(c1ccccc1)c1ccccc1		1 µM (active)
CCn1nnnc1SCC(=O)Nc1ccc(N(C)C)cc1	-2.16%	
COc1ccc(NC(=O)CSCc2ccc([N+](=O)[O-])cc2)cc1OC	0.586%	
O=C(O)c1ccccc1CSc1nc2ccccc2s1	-0.569%	
Cc1cccc(OCCC(=O)Nc2cc(S(=O)(=O)N3CCCCC3)ccc2N2CCOCC2)c1	-0.287%	
CC(=O)c1ccc(OCC(O)CN2CCN(S(=O)(=O)c3cccc(Br)c3)CC2)cc1 (stereo not drawn)	1.55%	
O=C(Nc1cccc(-c2cccc(Cl)c2)c1)C1CCN(C2CCC2)CC1	-24.5%	
O=C(CCc1ccccc1F)N1CCN(c2ccccc2)CC1	-19.2%	
CCCc1[nH]nc2c1C(c1c(C)nn(-c3ccccc3)c1Cl)C(C#N)=C(N)O2 (stereo not drawn)	33.4%	
O=C(Nc1ccnc(-c2ccncc2)n1)c1cccs1	7.51%	
c1ccc2c(c1)CCc1snnc1-2	-4.13%	
Clc1ccc(C(Cn2ccnc2)OCc2ccsc2Cl)c(Cl)c1 (stereo not drawn)		12.6 µM (active)
COc1cc(C(=S)N2CCOCC2)cc(OC)c1OC(=O)c1ccc([N+](=O)[O-])cc1[N+](=O)[O-]	-8.5% [at 1.91 µM]	
Cc1ccc(OCCCC(=O)Nc2ccc(N3CCOCC3)cc2)cc1	-7.03%	
S=C(c1ccccc1)N1CCCC1	4.25%	

Compound	activity change, negative = inhibition	Potency
[2H]C(CCOS(N)(=O)=O)c1ccccc1 (stereo not drawn)	-1.7%	
CCc1ccccc1NC(=S)Nc1cc(OC)c(NC(=O)C(C)C)cc1OC	-14.6% [at 1.91 µM]	
Cc1cccc(C(=O)NCCCN(C)CCCNC(=O)c2cccc(C)c2)c1	-5.29%	
CCN(CC(=O)NCCCN1CCOCC1)S(=O)(=O)c1cc(Cl)ccc1Cl	-8.84%	
O=C(C1CCN(Cc2ccc(Cl)cc2)CC1)N1CCN(Cc2ccc3c(c2)OCO3)CC1	35.5%	
Cc1ccc2c(c1)C(c1ccccc1)N(C(=O)c1ccc(F)cc1)CC(=O)N2 (stereo not drawn)	11.4%	
COc1ccccc1N1CCN(S(=O)(=O)c2ccc3c(c2)NC(=O)CS3)CC1	25.3%	
Cc1cc(S(=O)(=O)Nc2ccc(C(=O)NCC(c3ccco3)N3CCCC3)cc2)ccc1F (stereo not drawn)	-3.88%	
Cc1cccc(N2CCN(S(=O)(=O)c3ccc(-c4cc(C)no4)s3)CC2C)c1 (stereo not drawn)	2.22%	
CCOC(=O)c1cnc(-n2nc(C)cc2C)nc1NNc1cc(C)nc(-c2ccccc2)n1		0.1 µM (active)
C/C(=N\NC(=O)c1ccccc1F)c1ccccn1		0.631 µM (active)
CN(C)S(=O)(=O)c1cccc(NC(=S)NCc2ccc3c(c2)OCO3)c1	32.3%	
COc1ccc(CC(=O)N/N=C(\C)c2ccccn2)cc1		7.08 µM (active)
CCCn1c(=O)c(C(=O)Nc2cc(C)ccn2)c(O)c2ccccc21	5.16%	
Cc1ccc(N(C(=O)c2snc(C(N)=O)c2N)C(C(=O)NCC2CCCO2)c2c[nH]c3ccccc23)cc1 (stereo not drawn)	19.8%	
CC(=O)NCCC(=O)Nc1cc(S(=O)(=O)N2CCCCC2)ccc1Oc1cccc(C)c1	11%	
Cc1cccc(C(=O)c2cccc(C)c2)c1	3.06%	
COc1ccccc1CNC(=O)c1ccc(SC)cc1OC	42%	
CCOC(=O)c1cc(S(=O)(=O)NCCc2ccc(OC)c(OC)c2)cn1C	1.39%	
O=C(NNC(=S)Nc1ccccc1)c1cccc(S(=O)(=O)N2CCOCC2)c1	-23.5%	
CCOc1cc(NC(=O)c2ccccn2)c(OCC)cc1NC(=O)c1ccc(OC)cc1	-19.2%	
Cn1c(=O)c(-c2ccccc2)nc2cnc(N3CCNCC3)nc21	-20.6%	
CN(c1ccc2nc3ccccc3c(=O)n2n1)C1CCCCC1		0.398 µM (active)
CCNc1ncc2ncc(=O)n(Cc3cccc(OC)c3)c2n1		12.6 µM (active)
COc1ccccc1CNC(=O)C1CCN(S(=O)(=O)c2ccc3c(c2)OCCO3)CC1	-14.7%	
CCOC(=O)C1CCCN(S(=O)(=O)c2ccc3c(c2)C(C)(C)C(=O)N3C)C1 (stereo not drawn)	-5.47%	

Compound	activity change, negative = inhibition	Potency
COc1cccc2sc(NNC(=O)c3nc4ccccc4s3)nc12		3.55 µM (active)
CN(Cc1ccccc1)C(=O)CSc1nc2ccccc2[nH]1	-0.354%	
N#Cc1cc([N+](=O)[O-])ccc1NCC1CCCO1 (stereo not drawn)	-1.01%	
CCc1ccc(C(=O)COC(=O)c2ccco2)cc1	3.72%	
CC(=O)N1CCN(c2cccc(C)c2C)CC1	-8.54%	
CCOc1ccccc1N1CN(Cc2ccccc2)CNC1=S		4.47 µM (active)
CC(C)C(c1nnnn1C1CCCCC1)N1CCN(C(=O)c2ccco2)CC1 (stereo not drawn)	18.9%	
COC(=O)c1cc(-c2cccs2)nc2ccccc12	0.58%	
CC(=O)c1ccc2c(ccc3ccccc32)c1	-30.5%	
O=C(NCCCn1ccnc1)C1CCCN(S(=O)(=O)c2cc(Cl)ccc2Cl)C1 (stereo not drawn)	-23.4%	
Cc1cc(C(=O)N/N=C/c2ccc(O)c([N+](=O)[O-])c2)c(C)n1-c1ccc(F)cc1	-12.8%	
Cc1cc(NC(=O)c2ccco2)c(=O)n(Cc2c(F)cccc2Cl)c1	6.19%	
COc1cc(C(=O)NC(=S)NCc2ccco2)cc(OC)c1OC		6.31 µM (active)
CCOC(=O)C1(CCOC)CCN(Cc2ccc(C(=O)OC)cc2)CC1		7.08 µM (active)
O=C(COc1ccc(Cl)cc1)NCCS(=O)(=O)N1CCN(c2ccc(F)cc2)CC1	23.4%	
Fc1ccc(COc2ccc(-c3nnco3)cc2)cc1	-8.22%	
Cc1cc(Br)ccc1NC(=S)NC1CCCC1		3.16 µM (active)
Cc1ccc(S(=O)(=O)N(Cc2ccccc2)c2ccccn2)cc1[N+](=O)[O-]	34.1%	
O=C(CC(O)(C(F)(F)F)C(F)(F)F)Nc1ccc(Cl)c(Cl)c1		5.01 µM (active)
CCN(CC)CCCNC(=O)c1cc2c(=O)[nH]c3ccc(C)cc3c2s1	-11.6%	
Cc1cnc(CNc2nc(-c3cccnc3)nc3ccccc23)cn1	-27.6%	
N#C/C(C(=O)N1CCOCC1)=C1/SC(Cc2ccc(F)cc2)C(=O)N1c1ccccc1 (stereo not drawn)	19.1%	
O=C(COC(=O)c1ccccc1)Nc1ccccc1Sc1ccccc1	-2.28%	
COc1ccccc1NC(=O)CCN1CCN(c2ccc(Cl)cc2)CC1	18.2%	
Cc1cc(NC(=O)c2cccc(N3C(=O)CCC3=O)c2)no1	0.145%	
